39 compounds from the supplement of paper PMC12350171 can be followed below.

Where a name gives a salt, the structure may show the parent alone.
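For growth AUC normalised to DMSO control (median) in this document: active when median AUC fell below 0.1.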

One experiment has as its system Vibrio cholerae. Put plainly: growth AUC normalised to DMSO control (fraction of control); higher = less growth inhibition, active = hit call of the paper. Conditions: 20 µM. The gist of the method:
(§1)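 After two anaerobic passages, pathogens were added at a starting OD578 of 0.01 to pre-reduced mGAM plates holding compound at 20 μM with 1% DMSO; hemin and NAD were supplemented for Haemophilus parainfluenzae. Sealed with breathable membranes, plates were read at OD578 hourly for 24 h, in three biological replicates. The trapezoidal rule, applied up to the exponential-to-stationary transition, gave the growth-curve AUC, which was normalised to DMSO controls on the same plate.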
On to `O=[N+]([O-])O[C@@H]1CO[C@H]2[C@@H]1OC[C@@H]2O` [Isosorbide mononitrate], for which the “growth AUC normalised to DMSO control” value is 1.02 (inactive).

On to `COc1ccc2c(c1)[C@]13CCCC[C@@H]1[C@H](C2)N(C)CC3` [Dextromethorphan hydrobromide monohydrate], for which the “growth AUC normalised to DMSO control” value was 0.955 (inactive).

As to `COc1ccc(Cc2nccc3cc(OC)c(OC)cc23)cc1OC` [Papaverine hydrochloride], the “growth AUC normalised to DMSO control” value was 0.944 (inactive).

`CN[C@@H]1C[C@@H](c2ccc(Cl)c(Cl)c2)c2ccccc21` [Indatraline hydrochloride]: the “growth AUC normalised to DMSO control” value was 1 (inactive).

For `CC(C)C[C@H]1C(=O)N2CCC[C@H]2[C@]2(O)O[C@](NC(=O)[C@@H]3C=C4c5cccc6[nH]c(Br)c(c56)C[C@H]4N(C)C3)(C(C)C)C(=O)N12` [Bromocryptine mesylate], the “growth AUC normalised to DMSO control” value was 0.996 (inactive).

Turning to `C=CCN1CC[C@]23c4c5ccc(O)c4O[C@H]2C(=O)CC[C@@]3(O)[C@H]1C5` [Naloxone hydrochloride], the “growth AUC normalised to DMSO control” value was 1 (inactive).

For the compound `C=C1C[C@@H]2[C@H](CC[C@]3(C)C(=O)CC[C@@H]23)[C@@]2(C)C=CC(=O)C=C12` [Exemestane], the “growth AUC normalised to DMSO control” value is 0.964 (inactive).

Turning to `CCC(=O)O[C@H]1CC[C@H]2[C@@H]3CCC4=CC(=O)CC[C@]4(C)[C@H]3CC[C@]12C` [Testosterone propionate], the “growth AUC normalised to DMSO control” value is 1.04 (inactive).

Turning to `CC(N)C(O)c1ccccc1` (stereo not drawn) [Phenylpropanolamine hydrochloride], the “growth AUC normalised to DMSO control” value is 1.01 (inactive).

Turning to `C[C@]12COC(=O)C[C@@H]1CC[C@@H]1[C@@H]2CC[C@@]2(C)[C@H]1CC[C@]2(C)O` [Oxandrolone], the “growth AUC normalised to DMSO control” value is 1 (inactive).

`C[C@]12CCC(=O)C=C1CC[C@@H]1[C@@H]2C(=O)C[C@]2(C)C(=O)CC[C@@H]12` [Adrenosterone]: the “growth AUC normalised to DMSO control” value is 1 (inactive).

With `CCN(C)C(=O)Oc1cccc([C@H](C)N(C)C)c1` [Rivastigmine], the “growth AUC normalised to DMSO control” value was 1.11 (inactive).

In another experiment the test system is Yersinia pseudotuberculosis. Described as above. Conditions: 20 µM. Summed up:
as §1
Consider `O=[N+]([O-])O[C@@H]1CO[C@H]2[C@@H]1OC[C@@H]2O` [Isosorbide mononitrate], for which the “growth AUC normalised to DMSO control” value was 1 (inactive).

As to `COc1ccc2c(c1)[C@]13CCCC[C@@H]1[C@H](C2)N(C)CC3` [Dextromethorphan hydrobromide monohydrate], the “growth AUC normalised to DMSO control” value is 0.97 (inactive).

With `COc1ccc(Cc2nccc3cc(OC)c(OC)cc23)cc1OC` [Papaverine hydrochloride], the “growth AUC normalised to DMSO control” value is 0.997 (inactive).

In the case of `CN[C@@H]1C[C@@H](c2ccc(Cl)c(Cl)c2)c2ccccc21` [Indatraline hydrochloride], the “growth AUC normalised to DMSO control” value is 1.02 (inactive).

Regarding `CC(C)C[C@H]1C(=O)N2CCC[C@H]2[C@]2(O)O[C@](NC(=O)[C@@H]3C=C4c5cccc6[nH]c(Br)c(c56)C[C@H]4N(C)C3)(C(C)C)C(=O)N12` [Bromocryptine mesylate], the “growth AUC normalised to DMSO control” value was 1.03 (inactive).

`C=CCN1CC[C@]23c4c5ccc(O)c4O[C@H]2C(=O)CC[C@@]3(O)[C@H]1C5` [Naloxone hydrochloride]: the “growth AUC normalised to DMSO control” value was 1.01 (inactive).

Turning to `C=C1C[C@@H]2[C@H](CC[C@]3(C)C(=O)CC[C@@H]23)[C@@]2(C)C=CC(=O)C=C12` [Exemestane], the “growth AUC normalised to DMSO control” value is 1 (inactive).

For the compound `CCC(=O)O[C@H]1CC[C@H]2[C@@H]3CCC4=CC(=O)CC[C@]4(C)[C@H]3CC[C@]12C` [Testosterone propionate], the “growth AUC normalised to DMSO control” value was 0.989 (inactive).

In the case of `CC(N)C(O)c1ccccc1` (stereo not drawn) [Phenylpropanolamine hydrochloride], the “growth AUC normalised to DMSO control” value was 0.972 (inactive).

On to `C[C@]12COC(=O)C[C@@H]1CC[C@@H]1[C@@H]2CC[C@@]2(C)[C@H]1CC[C@]2(C)O` [Oxandrolone], for which the “growth AUC normalised to DMSO control” value is 0.963 (inactive).

For the compound `C[C@]12CCC(=O)C=C1CC[C@@H]1[C@@H]2C(=O)C[C@]2(C)C(=O)CC[C@@H]12` [Adrenosterone], the “growth AUC normalised to DMSO control” value was 0.993 (inactive).

For `CCN(C)C(=O)Oc1cccc([C@H](C)N(C)C)c1` [Rivastigmine], the “growth AUC normalised to DMSO control” value is 1.04 (inactive).

In another experiment the test system is P. vulgatus RND KO. The experiment in a line: growth AUC normalised to DMSO control (median) (fraction of control); higher = less growth inhibition, active = hit call of the paper. Conditions: 20 µM. The gist of the method:
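Each strain went through two overnight passages under anaerobic conditions before growth in mGAM in 96-well plates, starting at OD578 0.01, with each compound from the approved-drug library at 20 μM and 1% DMSO. Inside an anaerobic incubator, OD578 was recorded every hour for 24 h. Growth curves were cut off at entry into stationary phase, and the area under the curve was calculated by the trapezoidal rule and normalised to vehicle wells on the same plate. Reported values are medians of three biological replicates.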
In the case of `c1ccc2c(c1)Nc1ccccc1S2` [Phenothiazine], the “growth AUC normalised to DMSO control” value is 1.01 (inactive).

With `O=[N+]([O-])O[C@@H]1CO[C@H]2[C@@H]1OC[C@@H]2O` [Isosorbide mononitrate], the “growth AUC normalised to DMSO control” value was 0.946 (inactive).

Turning to `CC[C@@]1([C@@H]2O[C@@H]([C@H]3O[C@@](O)(CO)[C@H](C)C[C@@H]3C)C[C@@H]2C)CC[C@H]([C@]2(C)CC[C@]3(C[C@H](O)[C@@H](C)[C@@H]([C@@H](C)[C@@H](OC)[C@H](C)C(=O)O)O3)O2)O1` [Monensin sodium salt], the “growth AUC normalised to DMSO control” value is 0.261 (inactive).

As to `C[C@]12C=CC(=O)C=C1CC[C@@H]1[C@@H]2CC[C@@]2(C)[C@H]1CC[C@]2(C)O` [Methandrostenolone], the “growth AUC normalised to DMSO control” value was 0.996 (inactive).

For the compound `C=C[C@H]1CN2CC[C@H]1C[C@H]2[C@H](OC(=O)OCC)c1ccnc2ccc(OC)cc12` [Quinine ethyl carbonate], the “growth AUC normalised to DMSO control” value is 1.01 (inactive).

As to `COc1ccc2c(c1)[C@]13CCCC[C@@H]1[C@H](C2)N(C)CC3` [Dextromethorphan hydrobromide monohydrate], the “growth AUC normalised to DMSO control” value was 1.02 (inactive).

For `Oc1ccc(Cl)cc1Cc1cc(Cl)ccc1O` [Dichlorophen], the “growth AUC normalised to DMSO control” value was 0.641 (inactive).

Consider `CC(C)=CC1C(C(=O)OCc2cccc(Oc3ccccc3)c2)C1(C)C` (stereo not drawn) [Phenothrin], for which the “growth AUC normalised to DMSO control” value is 1.01 (inactive).

For `CC(C)C[C@H](CN)CC(=O)O` [Pregabalin], the “growth AUC normalised to DMSO control” value was 0.971 (inactive).

Turning to `CC(C)(C)NCC(O)c1ccccc1Cl` (stereo not drawn) [Tulobuterol Hydrochloride], the “growth AUC normalised to DMSO control” value is 1.01 (inactive).

For the compound `CCN(CC)CCOC(=O)C(O)(c1ccccc1)c1ccccc1` [Benactyzine hydrochloride], the “growth AUC normalised to DMSO control” value was 0.979 (inactive).

Turning to `C[C@]12CC[C@@H]3c4ccc(OC(=O)N(CCCl)CCCl)cc4CC[C@H]3[C@@H]1CC[C@@H]2O` [Estramustine], the “growth AUC normalised to DMSO control” value was 0.982 (inactive).

Consider `O=C(O[C@H]1C[N+]2(CCCOc3ccccc3)CCC1CC2)C(O)(c1cccs1)c1cccs1` [Aclidinium bromide], for which the “growth AUC normalised to DMSO control” value is 1 (inactive).

For the compound `COc1ccc(Cc2nccc3cc(OC)c(OC)cc23)cc1OC` [Papaverine hydrochloride], the “growth AUC normalised to DMSO control” value is 0.997 (inactive).

Regarding `Nc1ccncc1` [Dalfampridine], the “growth AUC normalised to DMSO control” value was 1 (inactive).

Regarding `CN[C@@H]1C[C@@H](c2ccc(Cl)c(Cl)c2)c2ccccc21` [Indatraline hydrochloride], the “growth AUC normalised to DMSO control” value is 0.973 (inactive).

Regarding `NC(=O)CN1CC(O)CC1=O` (stereo not drawn) [Oxiracetam], the “growth AUC normalised to DMSO control” value is 1.02 (inactive).

`CN1C(=O)COc2c(C(=O)NC3CN4CCC3CC4)cc(Cl)cc21` (stereo not drawn) [Azasetron hydrochloride]: the “growth AUC normalised to DMSO control” value is 1.02 (inactive).

For `C[C@]12CC[C@H](O)CC1=CC[C@@H]1[C@@H]2CC[C@]2(C)C(=O)CC[C@@H]12` [Prasterone], the “growth AUC normalised to DMSO control” value is 0.995 (inactive).

With `CC(C)C[C@H]1C(=O)N2CCC[C@H]2[C@]2(O)O[C@](NC(=O)[C@@H]3C=C4c5cccc6[nH]c(Br)c(c56)C[C@H]4N(C)C3)(C(C)C)C(=O)N12` [Bromocryptine mesylate], the “growth AUC normalised to DMSO control” value is 1.01 (inactive).

For `C=CCN1CC[C@]23c4c5ccc(O)c4O[C@H]2C(=O)CC[C@@]3(O)[C@H]1C5` [Naloxone hydrochloride], the “growth AUC normalised to DMSO control” value was 1.03 (inactive).

Regarding `C=CC[C@]1(O)CC[C@H]2[C@@H]3CCC4=CCCC[C@@H]4[C@H]3CC[C@@]21C` [Allylestrenol], the “growth AUC normalised to DMSO control” value was 0.959 (inactive).

With `C=C1C[C@@H]2[C@H](CC[C@]3(C)C(=O)CC[C@@H]23)[C@@]2(C)C=CC(=O)C=C12` [Exemestane], the “growth AUC normalised to DMSO control” value was 0.978 (inactive).

Regarding `C[C@]12C/C(=C/O)C(=O)C[C@@H]1CC[C@@H]1[C@@H]2CC[C@@]2(C)[C@H]1CC[C@]2(C)O` [Oxymetholone], the “growth AUC normalised to DMSO control” value was 0.918 (inactive).

`CCC(=O)O[C@H]1CC[C@H]2[C@@H]3CCC4=CC(=O)CC[C@]4(C)[C@H]3CC[C@]12C` [Testosterone propionate]: the “growth AUC normalised to DMSO control” value is 1 (inactive).

For the compound `CC(N)C(O)c1ccccc1` (stereo not drawn) [Phenylpropanolamine hydrochloride], the “growth AUC normalised to DMSO control” value is 1.03 (inactive).

Regarding `Cc1cccc(C)c1NC(=O)CN1CCCC1=O` [Nefiracetam], the “growth AUC normalised to DMSO control” value was 1.01 (inactive).

Take `C[C@]12COC(=O)C[C@@H]1CC[C@@H]1[C@@H]2CC[C@@]2(C)[C@H]1CC[C@]2(C)O` [Oxandrolone]: the “growth AUC normalised to DMSO control” value is 1.03 (inactive).

For `CCC1(C2=NCCN2)Cc2ccccc2O1` (stereo not drawn) [Efaroxan hydrochloride], the “growth AUC normalised to DMSO control” value is 1.02 (inactive).

For `CCC(COC(=O)c1cc(OC)c(OC)c(OC)c1)(c1ccccc1)N(C)C` (stereo not drawn) [Trimebutine], the “growth AUC normalised to DMSO control” value is 1 (inactive).

For the compound `COC[C@@H](NC(C)=O)C(=O)NCc1ccccc1` [Lacosamide], the “growth AUC normalised to DMSO control” value was 0.998 (inactive).

As for `CCCCCC[C@H]1C(=O)O[C@H](C)[C@H](NC(=O)c2cccc(NC=O)c2O)C(=O)O[C@@H](C)[C@@H]1OC(=O)CC(C)C` [Antimycin A], the “growth AUC normalised to DMSO control” value was 1.03 (inactive).

For the compound `C[C@]12CCC(=O)C=C1CC[C@@H]1[C@@H]2C(=O)C[C@]2(C)C(=O)CC[C@@H]12` [Adrenosterone], the “growth AUC normalised to DMSO control” value is 0.986 (inactive).

With `N#Cc1nn(-c2c(Cl)cc(C(F)(F)F)cc2Cl)c(N)c1[S+]([O-])C(F)(F)F` (stereo not drawn) [Fipronil], the “growth AUC normalised to DMSO control” value was 0.985 (inactive).

Turning to `NC(=O)OCCCc1ccccc1` [Phenprobamate], the “growth AUC normalised to DMSO control” value was 1.01 (inactive).

For `CC[C@@H](C(=O)[C@@H](C)[C@@H](O)[C@H](C)[C@@H]1O[C@@H]([C@@H](CC)C(=O)O)CC[C@@H]1C)[C@H]1O[C@]2(C=C[C@@H](O)[C@]3(CC[C@@](C)([C@H]4CC[C@](O)(CC)[C@H](C)O4)O3)O2)[C@H](C)C[C@@H]1C` [Salinomycin sodium], the “growth AUC normalised to DMSO control” value was 0.00978 (active).

In the case of `CCN(C)C(=O)Oc1cccc([C@H](C)N(C)C)c1` [Rivastigmine], the “growth AUC normalised to DMSO control” value was 1.01 (inactive).

As for `Nc1nc(N)nc(NC2CC2)n1` [Cyromazine], the “growth AUC normalised to DMSO control” value was 0.998 (inactive).

For the compound `C#C[C@]1(O)C=C[C@H]2[C@@H]3CCC4=CC(=O)CC[C@@H]4[C@H]3CC[C@@]21CC` [Gestodene], the “growth AUC normalised to DMSO control” value is 0.978 (inactive).
